AmpC no deterg: AmpC beta-lactamase inhibition without detergent; AmpC nitrocefin hydrolysis, absorbance 480 nm, 0.0001% Triton; Potency, µM (top dose mostly 57.1 µM), actives largely listed as inhibitors; AID 485341; P00811; 330,000 compounds, 0.52% hits; also: nearly all actives have a fitted effect of over 20% in size
Target sequence (P00811 whole entry, looked up): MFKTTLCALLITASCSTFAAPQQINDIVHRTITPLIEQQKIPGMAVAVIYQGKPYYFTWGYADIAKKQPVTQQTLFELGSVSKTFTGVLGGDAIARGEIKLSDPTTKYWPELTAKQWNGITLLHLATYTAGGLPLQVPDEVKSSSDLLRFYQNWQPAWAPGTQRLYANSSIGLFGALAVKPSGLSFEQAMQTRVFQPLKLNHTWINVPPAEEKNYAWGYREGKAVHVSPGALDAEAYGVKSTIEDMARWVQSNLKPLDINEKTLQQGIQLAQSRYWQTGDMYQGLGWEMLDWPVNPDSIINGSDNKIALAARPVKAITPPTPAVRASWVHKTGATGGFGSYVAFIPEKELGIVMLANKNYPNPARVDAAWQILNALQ
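AmpC (5.3 nM in the dispensed reagent) in 20 mM phosphate pH 7.0 with 0.01% (detergent screen) or 0.0001% Triton X-100 was preincubated with compounds for 15 min at room temperature. Nitrocefin was then added from an 800 uM solution, and hydrolysis was followed at 480 nm.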
FBPA Giardia inh: blocks Giardia fructose-bisphosphate aldolase activity | A8B2U2 | purified Giardia FBPA | Potency, µM (titrated, usually from 59.6 µM), most hits filed as inhibitors | 290,000 compounds, 0.71% hits | AID 2451; also: nearly all actives have a fitted effect of over 55% in size
Target sequence (A8B2U2 whole entry, looked up): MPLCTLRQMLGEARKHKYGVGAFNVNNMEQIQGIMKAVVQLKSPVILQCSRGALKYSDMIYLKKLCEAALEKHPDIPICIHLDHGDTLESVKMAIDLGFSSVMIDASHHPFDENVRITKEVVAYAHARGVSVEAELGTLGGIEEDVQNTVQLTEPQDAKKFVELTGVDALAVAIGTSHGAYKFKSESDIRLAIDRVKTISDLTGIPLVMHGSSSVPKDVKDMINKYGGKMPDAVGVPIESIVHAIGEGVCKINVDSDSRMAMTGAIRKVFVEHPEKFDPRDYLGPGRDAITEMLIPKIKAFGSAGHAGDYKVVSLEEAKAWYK
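Giardia FBPA (40 nM reagent) was preincubated 10 min at RT with compound (up to 57.5 uM final), then substrate plus GAPDH/TPI/NAD/arsenate coupling system with diaphorase/resazurin was added; resorufin fluorescence (525/598 nm) was read after 20 min.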
SARS PLP yeast: SARS-CoV PLP inhibition in yeast. S. cerevisiae expressing SARS-CoV PLpro, growth rescue. Potency, µM (highest dose often 32.9 µM), most hits filed as activators. 330,000 compounds, 0.19% hits. AID 485353; calls by dose curve; also: nearly all actives have a fitted effect of over 55% in size
AmpC inh detg: blocks E. coli AmpC beta-lactamase in detergent assay. P00811. AmpC hydrolysis of nitrocefin, absorbance 480 nm, 0.01% Triton. Potency, µM (series often up to 114 µM), hits mostly inhibitors. 370,000 compounds, 0.041% hits. AID 485294; also: nearly all actives have a fitted effect of over 25% in size
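20 mM phosphate pH 7.0 + 0.01% (detergent screen) or 0.0001% Triton X-100; 5.3 nM AmpC reagent; cpd preinc 15 min RT; nitrocefin (800 uM stock) to start; A480 q20 s × 4 min; Activity was normalised to no-enzyme and no-compound control wells.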
Each line names hits and unclear results; the compound was inactive in the other large screens. Sampled rows, rich in hits. Any-hit rate of the full collection: about 1.1%. Unless noted, calls follow the shape of the dose curve; as a rule, active = well fitted curve in the direction sought with a large enough effect; inconclusive = small, poorly fitted or top-dose-only effect, or another doubt; inactive = no such curve, though single readings can be large; an effect the other way counts as inactive or inconclusive.

Cc1cc(C(=O)O)ccc1N/C=C1\CCCC(C)C1=O (configuration not stated)	none
COC(=O)C1=C(C(=O)OC)[C@@H]2N(C)c3ccc(OC)cc3[C@@]23C[C@@H](C(=O)OC)N(S(=O)(=O)c2cccs2)C3=N1	none (no result: AmpC no deterg, SARS PLP yeast, AmpC inh detg)
Cc1ccc(N2C(=O)[C@@H]3[C@H](C2=O)[C@H]2C=C(C(=O)c4ccccc4)C=CN2[C@@H]3C(=O)c2ccc(Cl)cc2)cc1	none
CCOc1ccc(OCCN2CCCCC2)cc1	AmpC inh detg inconclusive
CCN(CC)c1ccc(NC(=O)c2nc3nc(C)cc(C(F)F)n3n2)cc1	AmpC no deterg 3.16µM, SARS PLP yeast inconclusive
CCc1nc(-c2ccccc2)c2ccccn12	FBPA Giardia inh 4.46µM
COc1cccc(C2NC(=S)NC3=C2CCc2ccccc23)c1 (configuration not stated)	FBPA Giardia inh 15.8µM
O=C1NC(=O)N(Cc2ccco2)C(=O)/C1=C/c1ccc(-c2cccc([N+](=O)[O-])c2)o1	AmpC no deterg 35.5µM, AmpC inh detg inconclusive
C=C[C@@H]1[C@@H](C)[C@H](C)C(=O)C([C@H](O)C(C)C)[C@@H]1C (some centres not stated)	none (no result: AmpC no deterg, SARS PLP yeast, AmpC inh detg)
O=C(Nc1cccc(C(F)(F)F)c1)c1cnn(-c2cccc(F)c2)c1C1CCNCC1	none (no result: AmpC no deterg, FBPA Giardia inh, SARS PLP yeast)
CC(C)NC[C@H](O)c1cc(O)cc(O)c1	none (no result: AmpC no deterg, SARS PLP yeast, AmpC inh detg)
C=CCN1C(=O)/C(=C/c2cccs2)C(=O)NC1=S	none
CC(C)(C)OC(=O)N1C=CCC1CN1C(=O)COCC1=O (configuration not stated)	none (no result: AmpC no deterg, SARS PLP yeast, AmpC inh detg)
Cc1cccc(N/N=C/c2ccc(O)c(O)c2O)c1	AmpC no deterg inconclusive, FBPA Giardia inh 14µM
CCOC(=O)/C(C)=C1\NC(C)(C)Cc2ccccc21	AmpC no deterg inconclusive, AmpC inh detg 25µM
CCOc1ccccc1NC(=O)Cn1nc(-c2ccco2)ccc1=O	none
CCOC(=O)C1=C(Cc2ccc(OC)cc2)C(=O)c2ccccc2C1=O	FBPA Giardia inh 1.4µM
O=C1c2ccccc2NC(c2ccc(Cl)cc2Cl)N1Cc1ccccc1 (configuration not stated)	none
COc1ccc2c(c1)CCc1cnc(N)nc1-2	none
Cc1noc(C)c1S(=O)(=O)N1CCc2nc(-c3ccccc3)c3c(c2C1)CO[C@@H](C)C3	none (no result: AmpC no deterg, SARS PLP yeast, AmpC inh detg)
COc1ccc(S(=O)(=O)N2Cc3ccccc3CC2C(=O)Nc2ccc(O)cc2)cc1OC (configuration not stated)	AmpC no deterg 0.708µM, AmpC inh detg inconclusive
COc1ccccc1NC(=O)Cn1c(=O)oc2ccccc21	AmpC no deterg 0.398µM
CC1CCc2nn(CC(=O)Nc3c(F)cc(F)cc3Br)cc2C1 (configuration not stated)	AmpC inh detg inconclusive
CN(C)c1nc(NC2CCC(NC(=O)c3ccc(F)c(F)c3)CC2)nc2ccccc12 (configuration not stated)	none (no result: AmpC no deterg, SARS PLP yeast, AmpC inh detg)
CCCCCNC(=O)Cc1cc(=O)[nH]c(=O)[nH]1	AmpC no deterg 50.1µM, AmpC inh detg inconclusive
N#C/C(=C\c1ccc(Sc2ccc(Cl)cc2)o1)c1nc2ccccc2[nH]1	AmpC no deterg 28.2µM
CC12CCC=CC1C(c1ccc(C(F)(F)F)cc1)N(Cc1ccccc1)C2=O (configuration not stated)	none (no result: AmpC no deterg, SARS PLP yeast, AmpC inh detg)
COc1ccc2c(c1OC)C(=O)OC2Nc1nc(-c2cc3cc(Br)ccc3oc2=O)cs1 (configuration not stated)	AmpC no deterg 32µM
O=C(N/N=C/c1cccc(C(F)(F)F)c1)c1cc2c(s1)-c1ccccc1CC2	AmpC no deterg 0.16µM
O=C(CNC(=O)/C(=C/c1ccccc1)NC(=O)c1ccc(Br)cc1)OCc1ccccc1	AmpC no deterg 3.55µM
CC1CCC/C(=C\Nc2ccc(O)cc2)C1=O (configuration not stated)	FBPA Giardia inh 7.9µM, AmpC inh detg inconclusive
C=CCN1c2ccccc2[C@]23C[C@@H](C(=O)OC)N(S(=O)(=O)c4c(C)noc4C)C2=NC(C(=O)OC)=C(C(=O)OC)[C@H]13	none (no result: AmpC no deterg, SARS PLP yeast, AmpC inh detg)
CC1=CCC2C(=O)N(c3ccccc3OC(=O)c3ccccc3F)C(=O)C2C1 (configuration not stated)	AmpC no deterg 10µM
CCOc1ccccc1-c1nnc2n1N=C(c1cccc(OC)c1)CS2	none (no result: AmpC no deterg, SARS PLP yeast, AmpC inh detg)
CC1CCc2nn(CC(=O)Nc3ccc(F)cc3F)cc2C1 (configuration not stated)	AmpC no deterg 39.8µM, AmpC inh detg inconclusive
O=C(Nc1ccon1)c1cc(-c2ccccc2)nc2ccccc12	none
O=C(CSc1nc2ccccc2s1)c1ccc(O)cc1O	AmpC no deterg 7.08µM
CC(C)Nc1nnc(SCC(=O)Nc2ccc3c(c2)C(=O)c2ccccc2C3=O)s1	AmpC no deterg 10µM
CCOC(=O)[C@H](Cc1ccc(O)cc1)NC(=O)c1ccccc1	none (no result: AmpC no deterg, SARS PLP yeast, AmpC inh detg)
O=C1c2ccccc2NC(c2ccc(Cl)cc2Cl)N1O (configuration not stated)	SARS PLP yeast 14µM
Cc1ccc(NC(=O)C2C(c3ccccc3)C2(Cl)Cl)c(C)c1 (configuration not stated)	AmpC no deterg 28µM
CCOC(=O)C1CCCN(C(=O)Cn2sc3nc(C)cc(C)c3c2=O)C1 (configuration not stated)	AmpC no deterg 14µM, AmpC inh detg 45µM
Clc1ccccc1N1CCN(c2ncnc3nc[nH]c23)CC1	AmpC no deterg 8.91µM, AmpC inh detg inconclusive
NC(=S)N/N=C/c1ccc(-n2nncc2-c2ccc(Cl)cc2)cc1	SARS PLP yeast 10µM (no result: FBPA Giardia inh)
COC(=O)c1ccc(CSc2nc3scc(-c4cccs4)c3c(=O)[nH]2)o1	AmpC no deterg 10µM
Cc1cc(C)n(-c2nc3ccccc3c(=O)n2OCc2ccc(F)cc2)n1	AmpC inh detg 31.6µM
CCOc1cc(/C=C(\C#N)C(N)=O)cc(CSc2ccccc2)c1O	none (no result: AmpC no deterg, SARS PLP yeast, AmpC inh detg)
CSc1nnc(-c2ccco2)c(-c2ccco2)n1	FBPA Giardia inh 3.5µM
CCOC(=O)C1CCCN(C(=O)Cn2cnc3c2c(=O)n(C)c(=O)n3C)C1 (configuration not stated)	none
COc1ccc(CNC(=S)Nc2ccc(-c3ccccc3)cc2)cc1	AmpC no deterg 14.1µM
CCC(NC(C)C)C(O)c1ccc(O)c(O)c1 (configuration not stated)	FBPA Giardia inh 2.81µM
O=C1NC(=O)N(CCc2ccc(F)cc2)C(=O)/C1=C/c1ccco1	AmpC no deterg 17.8µM, AmpC inh detg inconclusive

High-throughput results: PubChem, National Center for Advancing Translational Sciences (NCATS)
